# Compound activity from PubChem.
# This is a sample that favours compounds with a hit; in the whole collection about 12% have one here.
# SARS PLP yeast – blocks SARS-CoV papain-like protease in a yeast assay; S. cerevisiae expressing SARS-CoV PLpro, growth rescue; Potency, µM (series often up to 32.9 µM), for the others: at the highest dose activity, positive = growth rescue, most hits filed as activators; actives 0.19% (n = 330,000); AID 485353; calls by dose curve; also: 0% is about no effect; nearly all actives have a fitted effect of over 55% in size
# AMA1-RON2 inh – AMA1-RON2 (P. falciparum) interaction inhibition. AID 720542. AlphaScreen AMA1-biotinylated RON2 peptide binding. actives 0.2% (n = 360,000). Potency, µM (doses to about 58.2 µM), for inactives: top-dose activity change, negative = inhibition, usual class: inhibitors;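 also: 0% = vehicle wells and -100% = peptide control; nearly all actives have a fitted effect of over 45% in size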
#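 AMA1 (3D7) with his tag at 25 nM final met compounds first, then biotinylated RON2 peptide at 25 nM; detection used donor plus acceptor beads, 10 µg/mL apiece, read by AlphaScreen after 30 min at room temperature.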
# HCV inh – inhibitors of hepatitis C virus infection; Huh7.5.1 HCVcc-Cre infection, luciferase reporter, 44 h; Potency, µM (titrated, usually from 41.8 µM), inactives show at the highest dose activity change, negative = inhibition, actives largely listed as inhibitors; actives 3.4% (n = 340,000); also: % is scaled to controls: 0 for no effect and ±100 for the full control effect
#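 Seed cells (1,000/well) for 4 h; treat with compound and infect with HCVcc-Cre, moi about 0.5. Incubate 44 h, then detect luciferase activity.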
# Pf growth 48h – inhibits P. falciparum growth in the first generation, 48 h; actives 5.9% (n = 310,000); Potency, µM (top dose mostly 28.7 µM), inactives show at the highest dose activity change, negative = inhibition, most hits filed as inhibitors; P. falciparum luciferase growth in erythrocytes, 48 h; also: % is scaled to controls: 0 for no effect and ±100 for the full control effect
#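 Read-out is firefly luciferase luminescence from an integrated reporter in P. falciparum, so falling signal marks reduced parasite growth. Infected erythrocytes were at 2% hematocrit and 0.1% parasitemia (final) in Albumax-supplemented RPMI 1640.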
# Pf growth 96h – P. falciparum growth inhibition at 96 hour, primary screen for plastid delayed-death inhibitors; P. falciparum luciferase reporter growth, 96 h; Potency, µM (doses to about 28.7 µM), without a hit: at the top dose activity change, negative = inhibition, usual class: inhibitors; actives 6.9% (n = 320,000); AID 504834; also: % is scaled to controls: 0 for no effect and ±100 for the full control effect
#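 Two parasite generations (96 h, 37 C, 5% CO2) of compound exposure in infected erythrocytes (0.05% parasitemia, 2% hematocrit). Luciferase-reporter P. falciparum; decreased luminescence indicates inhibited growth, aimed at apicoplast-acting delayed death.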
# NS1 function inh – blocks influenza NS1 protein function | AID 2326 | actives 0.4% (n = 270,000) | Potency, µM (top dose mostly 46.1 µM), without a hit: top-dose activity, positive = more growth; calls by dose curve; also: actives are rising curves; nearly all actives have a fitted effect of over 50% in size
#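 OD600 was taken as the measure of yeast growth restored by compound in an NS1-expressing S. cerevisiae strain. Cells had been washed out of glucose medium and diluted 1:100 into galactose -URA medium, pH 6.0.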
# * = called active by the depositor; u = inconclusive; x = no result given; [ ] = another dose, or the depositor's remark. Unless noted, calls follow the shape of the dose curve; as a rule, active = well fitted curve in the direction sought with a large enough effect; inconclusive = small, poorly fitted or top-dose-only effect, or another doubt; inactive = no such curve, though single readings can be large; an effect the other way counts as inactive or inconclusive. Potency is read from the fitted curve at half-maximal effect.
SMILES,SARS PLP yeast,AMA1-RON2 inh,HCV inh,Pf growth 48h,Pf growth 96h,NS1 function inh
FC(F)(F)c1cccnc1Oc1ccc(C2=NCCS2)cc1,0%,-13%,-26%,u,2.6µM*,-3%
COc1cc(/C=C(\C(=O)O)c2ccc(S(=O)(=O)N3CCCC3)s2)ccc1OCCC(C)C,x,-11%,10%,x,x,x
CCN(CC)S(=O)(=O)c1cc(NC(=O)c2cc(-c3ccccn3)nc3ccccc23)ccc1C,-6%,-4%,14µM*,9.3µM*,u,23%
CSc1sc(C(=O)N(C)C)c2c1S(=O)(=O)N(C)c1ccccc1-2,1%,-7%,1%,-8%,-1%,-2%
COC(=O)c1ccc(CN2C(=O)C3CCCCC3C2=O)o1 (stereo not given),-6%,-2%,15%,3.3µM*,60%,-50%
O=C(NCc1ccco1)c1ccc(Oc2ccccc2)cc1,-18%,-5%,u,x,7.4µM*,-114%
Cc1[nH]c2ccccc2c1C(=O)CN1CCN(C/C=C/c2ccccc2)CC1,-2%,10%,u,8.3µM*,u,10%
CC(C)Cn1c(=O)c2ccccc2n2c(CCC(=O)NCC3CCCO3)nnc12 (stereo not given),-4%,20%,-11%,-17%,70%,11%
Cc1cc(CCC(=O)O)c(C)cc1CCC(=O)O,3%,-3%,15%,5.9µM*,u,9%
c1ccc(C[n+]2ccc3ccccc3c2)cc1,x,-6%,u,x,x,x
Cc1ccc(OCCn2c(=S)[nH]c3ccccc32)c(C(C)C)c1,9%,51%,u,12µM*,46%,3%
O=c1[nH]c2ccccc2[n+]([O-])c1-c1ccccc1,2%,1%,25%,10%,16%,x
CC(Sc1nc2ccccc2c(=O)n1CCCN1CCOCC1)C(=O)N1CCc2ccccc21 (stereo not given),x,7%,-4%,x,x,x
CCN(CC)S(=O)(=O)c1cccc(NC(=O)c2ccccc2Br)c1,-3%,-13%,u,10µM*,u,x
COc1ccccc1Nc1nc(-c2sc(NC(=O)C(C)(C)C)nc2C)cs1,-4%,-4%,2.5µM*,u,12µM*,9%
CCc1sc(C(=O)Nc2cc(Cl)ccc2N2CCCCC2)cc1C,-2%,8%,u,x,15µM*,3%
Cc1cc(F)ccc1S(=O)(=O)N(CC(=O)N1CCOCC1)CC(=O)N1CCOCC1,1%,32%,11%,x,x,x
COc1ccccc1NC(=O)CSc1nnnn1-c1ccc(C(=O)O)cc1,-2%,7%,27%,38%,12µM*,1%
O=C(Nc1ccc(S(=O)(=O)Nc2nccs2)cc1)c1cnc(Cl)c(Cl)c1,0%,-6%,5%,u,u,6%
CCOc1ccc(CCNC(=O)Cn2cccc2C(=O)c2ccccc2C)cc1OCC,14%,-12%,u,u,-1%,-12%
O=C(CN1C(=O)N/C(=C\c2ccccc2OCc2ccc(C(=O)O)cc2)C1=O)Nc1ccc(F)cc1,2%,3%,25%,8%,5.2µM*,3%
Cc1cc(NC(=O)CS(=O)(=O)c2ccc(Cl)cc2)no1,-1%,6%,14%,7%,28%,8%
CC(C)CNC(=O)C1(C)CCCN1C(=O)c1cccnc1Oc1ccccc1 (stereo not given),x,7%,x,x,x,x
Cc1ccc(NC(=O)CSc2n[nH]c(-c3ccncc3)n2)cc1C,-3%,-18%,-13%,12µM*,-23%,-4%
COc1cc2c(c(OC)c1OC)-c1c(cc3c(c1O)OCO3)C[C@@H](C)[C@@H](C)C2,-13%,-16%,-29%,u,10µM*,-59%
SMILES,SARS PLP yeast,AMA1-RON2 inh,HCV inh,Pf growth 48h,Pf growth 96h,NS1 function inh
CCc1nnc(NC(=O)C2CCCN(c3nc(C)cc(C)n3)C2)s1 (stereo not given),-2%,-8%,-7%,20%,4.7µM*,1%
O=C(COc1ccccc1)N1N=C(c2cccnc2)CC1(O)C(F)(F)F (stereo not given),19%,5%,19%,u,0.93µM*,-9%
CC(C)n1ncc2c(C(=O)NCCc3ccc(S(N)(=O)=O)cc3)cc(C3CC3)nc21,-6%,-4%,-4%,-7%,u,x
c1ccc(C2Nc3ccccc3C3OCCCC23)cc1 (stereo not given),-23%,u,4%,8%,u,-161%
Cc1cc(S(=O)(=O)Nc2cccc([N+](=O)[O-])c2)c(C)s1,-1%,-16%,15%,-4%,2.1µM*,-5%
O=C1C=C(NCc2ccccc2)c2ccccc2C1=O,-4%,-6%,u,u,-5%,-66%
COc1ccc(Oc2ccc(S(=O)(=O)N3CCCCC3)cc2S(=O)(=O)N2CCCCC2)cc1,1%,-3%,u,10µM*,u,-2%
CC(C)N(C(=O)COC(=O)[C@H](C)NC(N)=O)c1ccccc1,-1%,-12%,1%,-7%,5%,4%
Cc1[nH]c2ccccc2c1C(=O)CSc1nc2cc(S(=O)(=O)N3CCCCC3)ccc2o1,-5%,u,7.1µM*,u,-6%,0%
Cc1cc(OCCCC(=O)Nc2cccc(-n3cnnn3)c2)ccc1Cl,-13%,-4%,u,u,u,0%
Cc1cccc(C(=O)Nc2ccc(S(=O)(=O)Nc3nc(C)cc(C)n3)cc2)c1,-4%,-1%,0%,-9%,u,2%
Cc1ccc(N2CC(C(=O)OCC(=O)Nc3ccc(Cl)cc3)CC2=O)cc1 (stereo not given),-14%,-10%,8%,17%,9%,x
Cc1ccc(S(C)(=O)=NS(=O)(=O)c2cccc3nsnc23)cc1 (stereo not given),1%,22%,9%,-7%,-20%,1%
N#CCCn1c(SCC(=O)N2CCN(S(=O)(=O)c3ccccc3)CC2)nc2ccccc21,-2%,-7%,1%,u,x,-8%
COc1ccc(C(=O)NCCN2CCCC2)cc1[N+](=O)[O-],-3%,2%,3%,u,2.6µM*,8%
CCOC(=O)CCCc1sc(N)nc1-c1[nH]c(=O)[nH]c1C,8%,1.5µM*,27%,23%,-23%[5.75 µM],u
